# Source: PubChem BioAssay (EPA / NIEHS)
# “And” between values parts separate entries of the source, which are not always exact repeats. Identical values can stand only once. Inconclusive results are not listed. The source holds several records for some structures; these can differ, active in one and inactive in another. The source made the active and inactive calls. Rule for the calls, unless noted: active = hit-call score of the fitted dose curve at least 0.9, where 1 is the maximum; inactive = score below 0.9.
# Columns and labels:
# [1] = biological target: Glucocorticoid receptor (Homo sapiens) (UniProt P04150); experiment: ATG_GR_TRANS: Attagene TRANS-FACTORIAL HepG2 Assay for human Glucocorticoid Receptor (GR) (AID 2282978; active = hit-call score of the fitted dose curve at least 0.9, where 1 is the maximum;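 note: activators score as hits since higher reporter transcript over DMSO is fitted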); conditions: HepG2 Attagene TRANS GR reporter, mRNA transcription
# Method in brief: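 Transient MRTU transfection of HepG2 (GAL4-UAS reporters, exogenous NR-GAL4 chimeras), 24 h dosing. Readout: reporter transcript via RT-PCR + capillary electrophoresis fluorescence. Positive direction vs DMSO baseline.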
# [2] = biological target: Bile acid receptor (Homo sapiens) (UniProt Q96RI1); experiment: ATG_FXR_TRANS: Attagene TRANS-FACTORIAL HepG2 Assay for Farnesoid X Receptor (FXR) (AID 2282979; active = hit-call score of the fitted dose curve at least 0.9, where 1 is the maximum;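 note: hits raise reporter mRNA above DMSO so AC50 marks FXR activation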); conditions: HepG2 Attagene TRANS FXR-GAL4 reporter transcription
# Method in brief: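 Read-out: fluorescent reporter transcripts quantified by capillary electrophoresis after RT-PCR of total RNA. Source cells were HepG2 transiently carrying chimeric NR-GAL4 plus GAL4-UAS reporter units, dosed 24 h. Activity fitted upward relative to DMSO baseline.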
# [3] = biological target: Oxysterols receptor LXR-alpha (Homo sapiens) (UniProt Q13133); experiment: ATG_LXRa_TRANS: Attagene TRANS-FACTORIAL HepG2 Assay for human Liver X Receptor alpha (LXRa) (AID 2282980; active = hit-call score of the fitted dose curve at least 0.9, where 1 is the maximum); conditions: HepG2 Attagene TRANS reporter, LXRa transactivation
# Method in brief: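 Read-out: reporter transcript levels by RT-PCR plus capillary electrophoresis, fluorescence intensity. Transiently transfected HepG2, exogenous NR-GAL4 chimera, GAL4-UAS reporters; 24 h compound exposure. Activity = increase over DMSO negative control.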
# [4] = biological target: Oxysterols receptor LXR-beta (Homo sapiens) (UniProt P55055); experiment: ATG_LXRb_TRANS: Attagene TRANS-FACTORIAL HepG2 Assay for human Liver X Receptor beta (LXRb) (AID 2282981; active = hit-call score of the fitted dose curve at least 0.9, where 1 is the maximum); conditions: HepG2 Attagene TRANS GAL4-LXRb reporter, mRNA
# Method in brief: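 Liver-derived HepG2 cells transfected with Gal4-responsive reporters were dosed for 24 h. Activation was scored as rise in reporter mRNA, by RT-PCR and capillary electrophoresis, above DMSO baseline.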
# [5] = biological target: Hepatocyte nuclear factor 4-alpha (Homo sapiens) (UniProt P41235); experiment: ATG_HNF4a_TRANS: Attagene TRANS-FACTORIAL HepG2 Assay for human Hepatocyte Nuclear Factor 4 alpha (HNF4a) (AID 2282982; active = hit-call score of the fitted dose curve at least 0.9, where 1 is the maximum); conditions: HepG2 HNF4a transactivation reporter, mRNA readout
# Method in brief: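 Using HepG2 liver cells transfected with GAL4-UAS reporter units, chemical-induced mRNA increases were assessed after 24 hours. Fluorescent RT-PCR fragments were separated by capillary electrophoresis and compared with DMSO negative controls.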
# [6] = ATG_M_32_TRANS: Attagene TRANS-FACTORIAL HepG2 Assay for M32 Transcription Factor (Internal Marker) (AID 2282984; active = hit-call score of the fitted dose curve at least 0.9, where 1 is the maximum;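 note: transcript level of a background control reporter unit measured by RT-PCR and capillary electrophoresis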); conditions: HepG2 Attagene TRANS M32 internal marker reporter
# Method in brief: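 Fluorescence-detected mRNA induction, HepG2 liver cells, 24 h after dosing. Multiple GAL4-UAS reporter units introduced by transient transfection; background-control endpoint analysed for gain of signal against DMSO.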
# [7] = biological target: Nuclear receptor subfamily 4 group A member 2 (Homo sapiens) (UniProt P43354); experiment: ATG_NURR1_TRANS: Attagene TRANS-FACTORIAL HepG2 Assay for human Nuclear Receptor Related Protein 1 (NURR1) (AID 2282985; active = hit-call score of the fitted dose curve at least 0.9, where 1 is the maximum); conditions: HepG2 Attagene TRANS reporter, mRNA readout
# Method in brief: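 Chimeric NR-Gal4 proteins were expressed in human HepG2 cells bearing GAL4-UAS reporter units, and induced reporter mRNA was quantified 24 h post-dosing by RT-PCR and capillary electrophoresis.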
# [8] = biological target: Transcriptional activator Myb (Homo sapiens) (UniProt P10242); experiment: ATG_Myb_CIS: Attagene CIS-FACTORIAL HepG2 Assay for human Myeloblastosis (Myb) Proto-Oncogene Transcription Factor (AID 2282986); conditions: HepG2 Attagene CIS-FACTORIAL Myb reporter transcription; actives raise or lower the signal
# Method in brief: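 HepG2, transient MRTU transfection (cis-element promoters, endogenous TF activity), 24 h compound exposure. Readout: reporter mRNA via RT-PCR, 6-FAM labeling, HpaI digest, capillary electrophoresis. Gain/loss fit vs DMSO.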
# [9] = biological target: Nuclear respiratory factor 1 (Homo sapiens) (UniProt Q16656); experiment: ATG_NRF1_CIS: Attagene CIS-FACTORIAL HepG2 Assay for human Nuclear Respiratory Factor 1 (NRF1) Orphan Gene (AID 2282987); conditions: HepG2 NRF1 cis-element reporter, Attagene multiplex; actives raise or lower the signal
# Method in brief: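 Endogenous NRF1-driven reporter transcription measured in transiently transfected human HepG2 liver cells. Readout: reporter mRNA by RT-PCR and capillary electrophoresis with fluorescence detection, 24 h post-dosing. Gain or loss of signal fitted relative to DMSO baseline.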
# [10] = ATG_NFI_CIS: Attagene CIS-FACTORIAL HepG2 Assay for human Nuclear Factor I (NFI) (AID 2282989); conditions: HepG2 cis-regulatory reporter, NFI response element transcription; actives raise or lower the signal
# Method in brief: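 Cells: human liver HepG2, transiently transfected with promoter-regulated reporter transcription units. Exposure 24 h. Detection: fluorescent RT-PCR products separated by capillary electrophoresis, normalised to DMSO negative control.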
# [11] = biological target: Myc proto-oncogene protein (Homo sapiens) (UniProt P01106); experiment: ATG_Myc_CIS: Attagene CIS-FACTORIAL HepG2 Assay for human Myelocytomatosis (Myc) Proto-Oncogene Transcription Factor (AID 2282990); conditions: HepG2, Attagene cis-reporter transcription factor activity; actives raise or lower the signal
# Method in brief: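 Multiplexed cis-reporter transcription in HepG2 cells after 24 h chemical treatment. Reporter mRNA measured by RT-PCR and capillary electrophoresis fluorescence; activity fitted bidirectionally against DMSO control.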
# [12] = ATG_NF_kB_CIS: Attagene CIS-FACTORIAL HepG2 Assay for human Nuclear Factor Kappa B (NF-kB) (AID 2282991); conditions: HepG2 Attagene cis-factorial NF-kB reporter mRNA; actives raise or lower the signal
# Method in brief: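 Read-out: reporter transcript levels quantified by RT-PCR plus capillary electrophoresis of 6-FAM-labelled, HpaI-cut fragments. Transfected HepG2 cells, 24 h compound exposure, endogenous NF-kB-driven cis element; gain or loss scored versus DMSO.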
# [13] = ATG_NRF2_ARE_CIS: Attagene CIS-FACTORIAL HepG2 Assay for human Nuclear Factor Erythroid 2 Related Factor 2 (NFR2) response to Antioxidant Response Elements (ARE) (AID 2282992); conditions: HepG2 Attagene ARE/NRF2 reporter, transcription factor activity; actives raise or lower the signal
# Method in brief: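 Endogenous transcription factor activity in human liver HepG2 cells is tracked via a cis-element-driven reporter within a multiplexed set. mRNA induction is read by RT-PCR and capillary electrophoresis after 24 h, with DMSO as baseline.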
# [14] = ATG_Oct_MLP_CIS: Attagene CIS-FACTORIAL HepG2 Assay for human Octamer-Binding Transcription Factor (Oct) (AID 2282993); conditions: HepG2 Attagene cis-factorial Oct reporter, mRNA; actives raise or lower the signal
# Method in brief: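 HepG2, transient MRTU transfection, cis promoter elements; 24 h dosing; RT-PCR/CE fluorescence read-out of reporter mRNA; fit both directions vs DMSO.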
# [15] = BSK_3C_TissueFactor: BioMAP Diversity Plus: 3C Assay for Tissue Factor Biomarker Activity (AID 2282997); conditions: BioMAP 3C HUVEC, tissue factor biomarker readout; actives raise or lower the signal
# Method in brief: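 HUVEC, 3C system, 24 h post-dose; Tissue Factor by ELISA; bidirectional fit vs DMSO baseline.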
# [16] = BSK_3C_uPAR: BioMAP Diversity Plus: 3C Assay for Urokinase-type plasminogen activator receptor (uPAR) Biomarker Activity (AID 2282998); conditions: BioMAP 3C HUVEC, uPAR biomarker ELISA; actives raise or lower the signal
# Method in brief: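 A multiplexed primary-cell system built on human umbilical vein endothelium was used, with chemical present for 24 h before reading. Cell-surface uPAR was detected by ELISA; signal change in either direction counted against DMSO.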
# [17] = BSK_3C_VCAM1: BioMAP Diversity Plus: 3C Assay for Vascular cell adhesion molecule 1 (VCAM1) Biomarker Activity (AID 2282999); conditions: BioMAP 3C HUVEC, VCAM1 ELISA, cytokine-stimulated; actives raise or lower the signal
# Method in brief: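 Vascular primary endothelium (human umbilical vein) was exposed to chemicals and assayed 24 h later. VCAM-1 levels came from ELISA, with DMSO serving as baseline for bidirectional fitting.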
# [18] = ATG_GAL4_TRANS: Attagene TRANS-FACTORIAL HepG2 Assay for GAL4 (Internal Marker) (AID 2282976; active = hit-call score of the fitted dose curve at least 0.9, where 1 is the maximum); conditions: HepG2 Attagene TRANS GAL4 internal marker reporter
# Method in brief: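 RT-PCR/capillary electrophoresis readout of reporter mRNA. HepG2, transient MRTU transfection (GAL4-UAS reporters), 24 h compound exposure. Background-control endpoint, positive direction vs DMSO baseline.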
# [19] = ATG_M_06_TRANS: Attagene TRANS-FACTORIAL HepG2 Assay for M06 Transcription Factor (Internal Marker) (AID 2282983; active = hit-call score of the fitted dose curve at least 0.9, where 1 is the maximum); conditions: HepG2 Attagene TRANS M06 internal marker reporter
# Method in brief: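 Read-out: fluorescent reporter cDNA fragments resolved by capillary electrophoresis after RT-PCR and HpaI cut. Source cells were HepG2 carrying transfected multi-reporter GAL4 constructs, dosed 24 h. Increase over DMSO control analysed.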
# Chain of Transcriptional activator Myb (Homo sapiens) (P10242 whole entry, looked up): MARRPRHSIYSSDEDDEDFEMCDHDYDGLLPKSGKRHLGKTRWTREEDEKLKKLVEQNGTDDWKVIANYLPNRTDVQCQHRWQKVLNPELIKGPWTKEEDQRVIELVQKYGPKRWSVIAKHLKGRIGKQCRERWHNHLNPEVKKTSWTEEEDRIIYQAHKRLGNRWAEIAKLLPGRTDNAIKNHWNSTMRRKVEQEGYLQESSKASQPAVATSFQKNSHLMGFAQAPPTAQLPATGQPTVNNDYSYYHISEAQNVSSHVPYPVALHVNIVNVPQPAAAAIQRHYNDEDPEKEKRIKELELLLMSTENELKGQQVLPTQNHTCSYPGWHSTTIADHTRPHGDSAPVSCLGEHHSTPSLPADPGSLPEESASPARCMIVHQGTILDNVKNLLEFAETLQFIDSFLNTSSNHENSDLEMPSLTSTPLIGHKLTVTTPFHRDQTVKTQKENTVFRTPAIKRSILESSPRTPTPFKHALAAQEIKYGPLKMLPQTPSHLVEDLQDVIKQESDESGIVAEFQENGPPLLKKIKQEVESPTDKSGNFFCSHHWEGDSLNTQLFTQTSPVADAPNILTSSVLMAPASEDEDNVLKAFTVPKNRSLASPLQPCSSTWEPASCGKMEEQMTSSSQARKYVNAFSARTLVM
# Chain of Oxysterols receptor LXR-beta (Homo sapiens) (P55055 whole entry, looked up, the tested form may be a part): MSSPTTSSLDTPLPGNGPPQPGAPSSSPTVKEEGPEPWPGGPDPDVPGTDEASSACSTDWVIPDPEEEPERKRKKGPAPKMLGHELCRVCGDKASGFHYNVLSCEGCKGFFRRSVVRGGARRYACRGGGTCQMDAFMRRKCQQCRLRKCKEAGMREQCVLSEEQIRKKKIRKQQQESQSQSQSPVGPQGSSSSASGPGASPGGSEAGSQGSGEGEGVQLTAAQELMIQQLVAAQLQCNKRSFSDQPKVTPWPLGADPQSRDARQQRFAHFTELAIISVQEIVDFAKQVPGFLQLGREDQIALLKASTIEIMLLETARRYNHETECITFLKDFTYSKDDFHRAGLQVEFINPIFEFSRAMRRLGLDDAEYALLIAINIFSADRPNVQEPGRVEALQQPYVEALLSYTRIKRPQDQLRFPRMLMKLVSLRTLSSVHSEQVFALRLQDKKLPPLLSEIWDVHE
# Chain of Nuclear receptor subfamily 4 group A member 2 (Homo sapiens) (P43354 whole entry, looked up, the tested form may be a part): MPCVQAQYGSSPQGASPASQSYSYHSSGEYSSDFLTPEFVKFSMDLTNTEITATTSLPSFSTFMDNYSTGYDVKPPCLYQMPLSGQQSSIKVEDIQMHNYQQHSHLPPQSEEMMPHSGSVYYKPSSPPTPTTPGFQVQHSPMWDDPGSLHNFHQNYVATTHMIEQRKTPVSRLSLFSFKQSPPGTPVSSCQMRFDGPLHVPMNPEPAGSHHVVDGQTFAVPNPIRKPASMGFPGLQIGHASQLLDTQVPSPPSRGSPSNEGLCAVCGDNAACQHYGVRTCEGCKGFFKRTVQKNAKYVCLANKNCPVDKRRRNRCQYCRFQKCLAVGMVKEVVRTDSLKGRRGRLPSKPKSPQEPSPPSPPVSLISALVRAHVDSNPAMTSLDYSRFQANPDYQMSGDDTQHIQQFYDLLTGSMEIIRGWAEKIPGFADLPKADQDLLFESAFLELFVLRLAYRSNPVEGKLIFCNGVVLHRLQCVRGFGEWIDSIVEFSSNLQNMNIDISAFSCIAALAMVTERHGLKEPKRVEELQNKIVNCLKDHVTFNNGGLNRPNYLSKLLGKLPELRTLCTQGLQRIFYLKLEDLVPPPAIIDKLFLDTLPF
# Chain of Myc proto-oncogene protein (Homo sapiens) (P01106 whole entry, looked up): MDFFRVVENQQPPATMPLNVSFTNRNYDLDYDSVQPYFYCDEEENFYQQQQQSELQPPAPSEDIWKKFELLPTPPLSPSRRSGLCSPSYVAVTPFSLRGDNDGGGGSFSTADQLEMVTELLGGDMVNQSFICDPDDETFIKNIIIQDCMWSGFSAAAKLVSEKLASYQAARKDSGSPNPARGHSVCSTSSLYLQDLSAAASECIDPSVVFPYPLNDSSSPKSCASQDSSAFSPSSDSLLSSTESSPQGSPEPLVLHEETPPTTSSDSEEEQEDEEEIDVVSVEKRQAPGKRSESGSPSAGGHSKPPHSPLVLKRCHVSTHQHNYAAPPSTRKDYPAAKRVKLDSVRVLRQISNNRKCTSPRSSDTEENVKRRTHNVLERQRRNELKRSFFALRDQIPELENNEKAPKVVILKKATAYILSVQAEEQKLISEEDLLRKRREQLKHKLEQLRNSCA
# Chain of Hepatocyte nuclear factor 4-alpha (Homo sapiens) (P41235 whole entry, looked up, the tested form may be a part): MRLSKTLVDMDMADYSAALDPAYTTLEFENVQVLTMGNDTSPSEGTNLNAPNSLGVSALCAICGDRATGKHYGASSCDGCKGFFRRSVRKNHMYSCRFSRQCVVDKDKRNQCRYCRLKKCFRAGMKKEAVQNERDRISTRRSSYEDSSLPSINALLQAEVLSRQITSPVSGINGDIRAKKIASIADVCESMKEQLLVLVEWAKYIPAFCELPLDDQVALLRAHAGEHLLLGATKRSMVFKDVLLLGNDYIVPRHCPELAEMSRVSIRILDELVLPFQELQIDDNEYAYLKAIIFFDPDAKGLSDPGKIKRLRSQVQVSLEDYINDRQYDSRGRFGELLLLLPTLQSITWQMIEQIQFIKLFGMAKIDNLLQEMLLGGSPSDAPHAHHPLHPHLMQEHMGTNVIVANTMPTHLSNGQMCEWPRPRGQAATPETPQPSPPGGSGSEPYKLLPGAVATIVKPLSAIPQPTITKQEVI
# Chain of Nuclear respiratory factor 1 (Homo sapiens) (Q16656 whole entry, looked up): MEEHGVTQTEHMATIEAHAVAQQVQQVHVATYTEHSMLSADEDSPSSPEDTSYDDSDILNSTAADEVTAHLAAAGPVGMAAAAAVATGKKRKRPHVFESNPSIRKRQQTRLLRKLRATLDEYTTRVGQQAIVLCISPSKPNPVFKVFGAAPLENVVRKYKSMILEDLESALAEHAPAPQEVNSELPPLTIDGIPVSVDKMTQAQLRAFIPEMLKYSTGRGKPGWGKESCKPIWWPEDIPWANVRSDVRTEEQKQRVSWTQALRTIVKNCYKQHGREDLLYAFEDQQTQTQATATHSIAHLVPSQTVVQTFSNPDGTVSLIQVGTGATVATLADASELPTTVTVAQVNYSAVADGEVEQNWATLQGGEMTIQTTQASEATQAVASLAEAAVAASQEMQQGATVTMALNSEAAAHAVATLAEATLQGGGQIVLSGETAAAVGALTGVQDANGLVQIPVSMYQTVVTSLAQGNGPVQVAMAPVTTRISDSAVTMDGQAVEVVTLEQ
# Chain of Glucocorticoid receptor (Homo sapiens) (P04150 whole entry, looked up, the tested form may be a part): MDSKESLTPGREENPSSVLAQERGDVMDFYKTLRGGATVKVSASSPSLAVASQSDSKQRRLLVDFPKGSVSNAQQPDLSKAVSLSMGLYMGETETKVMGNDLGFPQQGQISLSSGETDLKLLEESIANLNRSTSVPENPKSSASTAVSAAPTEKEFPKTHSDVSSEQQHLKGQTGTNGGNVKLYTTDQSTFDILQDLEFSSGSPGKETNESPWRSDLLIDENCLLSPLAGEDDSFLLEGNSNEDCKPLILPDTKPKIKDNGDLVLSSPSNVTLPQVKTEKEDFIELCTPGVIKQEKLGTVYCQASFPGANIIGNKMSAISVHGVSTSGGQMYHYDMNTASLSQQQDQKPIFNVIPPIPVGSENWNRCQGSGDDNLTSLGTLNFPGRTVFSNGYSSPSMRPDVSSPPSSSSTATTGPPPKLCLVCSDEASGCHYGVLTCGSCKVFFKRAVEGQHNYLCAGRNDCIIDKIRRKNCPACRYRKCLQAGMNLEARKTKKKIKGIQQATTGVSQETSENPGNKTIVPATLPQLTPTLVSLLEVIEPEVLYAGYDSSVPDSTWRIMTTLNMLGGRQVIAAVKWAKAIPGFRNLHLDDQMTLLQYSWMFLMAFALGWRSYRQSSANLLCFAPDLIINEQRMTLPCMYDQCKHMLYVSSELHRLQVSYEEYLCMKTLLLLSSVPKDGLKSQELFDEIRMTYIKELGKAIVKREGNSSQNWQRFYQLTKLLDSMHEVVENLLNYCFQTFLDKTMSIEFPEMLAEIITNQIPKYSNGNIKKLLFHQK
# Chain of Oxysterols receptor LXR-alpha (Homo sapiens) (Q13133 whole entry, looked up, the tested form may be a part): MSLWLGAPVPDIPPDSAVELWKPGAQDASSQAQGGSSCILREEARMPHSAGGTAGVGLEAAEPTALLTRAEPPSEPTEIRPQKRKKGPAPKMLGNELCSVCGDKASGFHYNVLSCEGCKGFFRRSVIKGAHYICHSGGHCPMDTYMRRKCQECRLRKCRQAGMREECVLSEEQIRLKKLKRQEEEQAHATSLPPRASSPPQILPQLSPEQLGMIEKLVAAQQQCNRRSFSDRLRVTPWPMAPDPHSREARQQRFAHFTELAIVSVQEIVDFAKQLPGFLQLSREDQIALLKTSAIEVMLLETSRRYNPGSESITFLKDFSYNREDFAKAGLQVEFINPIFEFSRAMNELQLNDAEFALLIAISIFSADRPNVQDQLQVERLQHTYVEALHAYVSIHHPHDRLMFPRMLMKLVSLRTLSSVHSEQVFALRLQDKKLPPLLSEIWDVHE
# Chain of Bile acid receptor (Homo sapiens) (Q96RI1 whole entry, looked up, the tested form may be a part): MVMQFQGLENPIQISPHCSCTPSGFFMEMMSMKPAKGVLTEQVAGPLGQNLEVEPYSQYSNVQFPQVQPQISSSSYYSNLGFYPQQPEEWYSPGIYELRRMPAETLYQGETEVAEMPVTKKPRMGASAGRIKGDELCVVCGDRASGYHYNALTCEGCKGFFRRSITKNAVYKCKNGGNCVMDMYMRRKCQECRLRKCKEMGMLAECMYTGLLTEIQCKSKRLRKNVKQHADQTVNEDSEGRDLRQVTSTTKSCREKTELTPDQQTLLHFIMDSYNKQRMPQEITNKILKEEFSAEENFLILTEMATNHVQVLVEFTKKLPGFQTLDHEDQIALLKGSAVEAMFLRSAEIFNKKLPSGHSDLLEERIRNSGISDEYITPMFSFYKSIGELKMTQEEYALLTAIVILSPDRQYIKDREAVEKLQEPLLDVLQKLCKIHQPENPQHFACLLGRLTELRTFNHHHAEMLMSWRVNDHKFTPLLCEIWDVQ
structure (smiles),measurement,setting,value
O=C(Nc1ccccc1)Nc1cnns1,outcome,[1],inactive
same,outcome,[2],inactive
same,outcome,[3],inactive
same,outcome,[4],inactive
same,outcome,[5],inactive
same,outcome,[6],inactive
same,outcome,[7],inactive
same,AC50,[8],78.3 µM (active)
same,outcome,[9],inactive
same,AC50,[10],80.9 µM (active)
same,outcome,[11],inactive
same,outcome,[12],inactive
same,AC50,[13],50 µM (active)
same,AC50,[14],71.8 µM (active)
same,outcome,[15],inactive
same,outcome,[16],inactive
same,outcome,[17],inactive
CC1(C)C(C=C(Cl)Cl)C1C(=O)OC(C#N)c1ccc(F)c(Oc2ccccc2)c1 (stereo not drawn),outcome,[18],inactive
same,outcome,[1],inactive
same,outcome,[4],inactive
same,outcome,[19],inactive
same,outcome,[6],inactive
same,outcome,[7],inactive
same,outcome,[8],inactive
same,outcome,[9],inactive
same,outcome,[10],inactive
same,outcome,[11],inactive
same,outcome,[12],inactive
same,AC50,[13],7.81 µM (active)
same,AC50,[14],2.22 µM (active)
same,outcome,[15],inactive
same,outcome,[17],inactive
CCS(=O)(=O)c1cccnc1S(=O)(=O)NC(=O)Nc1nc(OC)cc(OC)n1,outcome,[1],inactive
same,outcome,[2],inactive
same,outcome,[4],inactive
same,outcome,[5],inactive
same,outcome,[19],inactive
same,outcome,[6],inactive
same,outcome,[7],inactive
same,outcome,[8],inactive
same,outcome,[9],inactive
same,outcome,[10],inactive
same,outcome,[11],inactive
same,outcome,[12],inactive
same,AC50,[13],17.6 µM (active) and 19.1 µM (active)
same,outcome,[14],inactive
same,outcome,[15],inactive
same,outcome,[17],inactive
ClC1C(Cl)C(Cl)C(Cl)C(Cl)C1Cl (stereo not drawn),outcome,[18],inactive
same,AC50,[2],139 µM (active)
same,outcome,[2],inactive
same,outcome,[3],inactive
same,outcome,[4],inactive
same,outcome,[5],inactive
same,outcome,[19],inactive
same,outcome,[6],inactive
same,outcome,[7],inactive
same,outcome,[8],inactive
same,outcome,[9],inactive
same,outcome,[10],inactive
same,outcome,[11],inactive
same,outcome,[12],inactive
same,AC50,[13],33.2 µM (active) and 26.2 µM (active)
same,outcome,[13],inactive
same,AC50,[14],10.1 µM (active) and 100 µM (active)
same,outcome,[14],inactive
same,outcome,[15],inactive
same,AC50,[16],28.4 µM (active)
same,outcome,[16],inactive
same,AC50,[17],30.1 µM (active)
same,outcome,[17],inactive
O=S(=O)(O)C(F)(F)C(F)(F)C(F)(F)C(F)(F)C(F)(F)C(F)(F)C(F)(F)C(F)(F)F,outcome,[18],inactive
same,outcome,[3],inactive
same,outcome,[4],inactive
same,outcome,[5],inactive
same,outcome,[19],inactive
same,outcome,[6],inactive
same,outcome,[7],inactive
same,outcome,[8],inactive
same,AC50,[9],111 µM (active)
same,outcome,[9],inactive
same,AC50,[10],133 µM (active)
same,outcome,[10],inactive
same,AC50,[11],23 µM (active) and 48.3 µM (active)
same,outcome,[11],inactive
same,AC50,[13],24.7 µM (active) [middle of 9 runs]
same,outcome,[13],inactive
same,AC50,[14],135 µM (active) and 54.7 µM (active)
same,outcome,[14],inactive
same,outcome,[15],inactive
same,outcome,[17],inactive
CCC(C)(NC(=O)c1cc(Cl)c(C)c(Cl)c1)C(=O)CCl (stereo not drawn),outcome,[1],inactive
same,outcome,[2],inactive
same,outcome,[3],inactive
same,outcome,[4],inactive
same,outcome,[5],inactive
same,outcome,[19],inactive
same,outcome,[6],inactive
same,outcome,[7],inactive
same,outcome,[8],inactive
same,outcome,[9],inactive
same,outcome,[10],inactive
same,outcome,[11],inactive
same,outcome,[12],inactive
same,AC50,[13],1.64 µM (active)
same,outcome,[14],inactive
same,AC50,[15],5.41 µM (active)
same,AC50,[17],9.51 µM (active)
